# GBA mod = Glucocerebrosidase. Lysosomal acid glucosylceramidase (Homo sapiens), P04062. purified enzyme, resorufin glucoside fluorescence (screen aimed at inhibitors), 20 min. Potency, µM. hit rate 1.1% among 48,000. AID 360, 2006; in the data active = potency below about 15 µM; inconclusive = mostly about 16 µM to 33 µM;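 also: potency is read from the fitted curve at half-maximal effect; the screen sought inhibitors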
#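 Wild-type enzyme at 0.2 nM final in 50mM citric acid/KH2PO4, 10mM sodium taurocholate, 0.01% tween-20, pH 5.9, with resorufin beta-D-glucopyranoside at 30 uM final. Compounds titrated, 20 min at RT, red fluorescence read; AC50 from titration.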
# 4-MU autofl = qHTS Assay for Spectroscopic Profiling in 4-MU Spectral Region; compound autofluorescence, 340/450 nm, 4-MU equivalents; hits give high values; hit rate 11% among 59,000; AID 589, 2007; max dye-equivalent concentration, M; in the data active = max dye-equivalent concentration above about 10 nM; inconclusive = mostly about 1.1 nM to 9.6 nM
#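 Compounds in 100 mM Tris, pH 8.0, incubated 15 min at room temperature, then fluorescence read at 340 nm excitation/450 nm emission. Signal converted to 4-MU dye-equivalent concentration using an on-plate six-point 4-MU standard curve.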
# AID923 = qHTS Assay for Allosteric/Competitive Inhibitors of Caspase-1: Spectroscopic Profiling in AFC Spectral Region; Potency, µM (series often up to 57.5 µM), for the others: at the top dose fluorescence increase, hits mostly activators; compound fluorescence, AFC spectral region (405/520 nm); hit rate 1.1% among 75,000; also: potency is read from the fitted curve at half-maximal effect; 0% is about no effect
#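 Baseline compound fluorescence (AFC region, 405 nm ex/520 nm em) taken from the intercept of kinetic reads with 50 nM caspase-1 and 5 uM Ac-WEHD-AFC; normalized to an on-plate AFC standard curve; compounds titrated up to 57 uM.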
# HSD17B inh = qHTS Assay for Inhibitors of HSD17B4, hydroxysteroid (17-beta) dehydrogenase 4. hit rate 7.6% among 75,000. Potency, µM (titrated, usually from 57.1 µM), without a hit: top-dose activity change, negative = inhibition, hits mostly inhibitors. 3-hydroxyacyl-CoA dehydrogenase type-2 (Homo sapiens), Q99714. recombinant HSD17B10, NADH fluorescence kinetic;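 also: the protocol describes HADH2 (HSD17B10) and not the HSD17B4 of the title; potency is read from the fitted curve at half-maximal effect; % is scaled to controls: 0 for no effect and ±100 for the full control effect; nearly all actives have a fitted effect of over 70% in size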
#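 His-tagged E. coli-expressed HADH2 at 20 nM in 100 mM Tris-HCl pH 9.0 with 0.01 % Tween-20, preincubated 15 min with compound at room temperature. Reaction with 1 mM NAD+ and 90 uM beta-hydroxybutyryl coenzyme A; NADH fluorescence (360/450 nm) read kinetically over 4 min, last minus first point.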
# HADH2 inh = qHTS Assay for Inhibitors of HADH2 (Hydroxyacyl-Coenzyme A Dehydrogenase, Type II) | 3-hydroxyacyl-CoA dehydrogenase type-2 (Homo sapiens), Q99714 | recombinant HADH2, NADH fluorescence, beta-hydroxybutyryl-CoA | Potency, µM (top dose mostly 57.1 µM), inactives show top-dose activity change, negative = inhibition, usual class: inhibitors | hit rate 3.4% among 73,000; also: potency is read from the fitted curve at half-maximal effect; % is scaled to controls: 0 for no effect and ±100 for the full control effect; nearly all actives have a fitted effect of over 60% in size
# Target sequence (Q99714 whole entry, looked up, one chain of several): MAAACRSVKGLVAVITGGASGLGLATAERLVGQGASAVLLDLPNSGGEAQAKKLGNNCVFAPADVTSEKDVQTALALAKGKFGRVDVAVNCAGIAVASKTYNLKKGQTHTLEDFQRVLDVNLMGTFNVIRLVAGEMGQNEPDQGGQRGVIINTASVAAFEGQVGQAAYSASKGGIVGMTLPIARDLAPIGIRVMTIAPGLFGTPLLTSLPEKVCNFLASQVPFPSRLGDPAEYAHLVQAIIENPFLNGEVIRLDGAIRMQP
#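 20 nM HADH2 + cpd, 15 min RT; add 1 mM NAD+/90 uM beta-hydroxybutyryl-CoA; kinetic fluorescence 360/450 nm, 4 min. Tris-HCl pH 9.0, 0.01% Tween-20.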
# A350 fluor = qHTS Assay for Spectroscopic Profiling in A350 Spectral Region | Compound autofluorescence, 340/450 nm, Alexa 350 dye-equivalents; hits give high values | max dye-equivalent concentration, M | hit rate 11% among 59,000; in the data active = max dye-equivalent concentration above about 10 nM; inconclusive = mostly about 1.1 nM to 9.6 nM
# Starred values were filed as active, the others as inactive; i = inactive; ? = inconclusive; . = not tested or not shown. Shown are actives, neighbours in structure and some others; about 13% of the full set was active somewhere. Unless noted, calls follow the shape of the dose curve; as a rule, active = well fitted curve in the direction sought with a large enough effect; inconclusive = small, poorly fitted or top-dose-only effect, or another doubt; inactive = no such curve, though single readings can be large; an effect the other way counts as inactive or inconclusive.
SMILES,GBA mod,4-MU autofl,AID923,HSD17B inh,HADH2 inh,A350 fluor
Cc1csc(NC(=O)c2c(O)c3cccc4c3n(c2=O)CCC4)n1,>76.9,i,-0.4%,7.9%,13.6%,i
COc1cc(C(=O)N2CCC(c3nc(-c4cccnc4)no3)CC2)cc(OC)c1OC,>76.9,i,1.1%,4.8%,2.7%,i
Cc1nc2c(C(=O)NCc3ccc4c(c3)OCO4)c[nH]n2c(=O)c1Cl,>76.9,i,-1.3%,31.6µM*,?,i
COc1ccc(-c2oc3ncn4nc(Cc5ccccc5)nc4c3c2-c2ccc(OC)cc2)cc1,.,6.88e-08M*,.,.,.,7.02e-08M*
Cc1nn(Cc2ccc(C(=O)Nc3nccs3)cc2)c(C)c1Cl,13.7*,i,-0.4%,-13.9%,-8.5%,i
O=C(NCc1ccc2c(c1)OCO2)c1cc2ncc(Br)cn2n1,>76.9,?,-1.6%,31.6µM*,-10.0%,?
Cc1cccc2cc(C(c3nnnn3CC3CCCO3)N3CCOCC3)c(=O)[nH]c12 (configuration not stated),>76.9,1.44e-08M*,0.4%,?,-25.3%,1.42e-08M*
N=c1c2c(-c3ccccc3)c(-c3ccccc3)oc2ncn1CCN1CCOCC1,>76.9,?,1.7%,?,8.8%,?
O=C(Nc1ccc2oc(=O)ccc2c1)c1cccnc1,>76.9,1.43e-08M*,-1.5%,?,-14.0%,1.37e-08M*
O=C(CN1C(=O)c2ccccc2C1=O)N1CCN(c2ccccn2)CC1,>76.9,i,-1.6%,352.7%,30.0%,i
c1ccc(N2CCN(c3nc4ccccc4n4nnnc34)CC2)cc1,>76.9,2.57e-08M*,7.4%,?,-8.6%,2.35e-08M*
COc1ccc(-c2nnc3sc(COc4ccccc4)nn23)cc1,.,i,.,.,.,i
CCOCc1nnc(NS(C)(=O)=O)s1,>76.9,4.19e-08M*,2.3%,-28.1%,-3.4%,4.12e-08M*
Cc1ccc2oc(C(=O)NCc3ccc4c(c3)OCO4)c(C)c2c1,i,1.78e-08M*,0.0%,-9.5%,?,1.59e-08M*
CCOC(=O)C1CCN(C(c2cc3ccc(C)c(C)c3[nH]c2=O)c2nnnn2C2CCCCC2)CC1 (configuration not stated),>76.9,i,0.9%,0.3%,2.8%,i
Cc1ccc2cc(C(c3nnnn3C3CCCC3)N3CCOCC3)c(=O)[nH]c2c1C (configuration not stated),>76.9,1.03e-08M*,2.2%,-3.9%,-0.6%,?
O=C(CSc1nnc(Cc2cccs2)n1C1CCCCC1)N1CCCc2ccccc21,.,i,-0.6%,-25.9%,?,i
Cn1c(=O)c2c(nc(N3CCCCCC3)n2Cc2cccc3ccccc23)n(C)c1=O,>76.9,i,-1.3%,1.2%,-4.8%,i
Cc1cc(-c2ccccc2N)n[nH]1,>76.9,?,0.8%,25.1µM*,-12.8%,?
CCOC(=O)C1(C)NC(c2cc(OC)c(OC)c(OC)c2)C2C(=O)N(CC)C(=O)C21 (configuration not stated),>76.9,i,-0.3%,11.0%,-14.6%,i
Cc1c(C(=O)NCc2ccc3c(c2)OCO3)oc2ccccc12,.,.,-1.0%,-7.5%,-4.7%,.
Cn1c(=O)c2nc(-c3ccccc3)oc2c2ccccc21,>76.9,?,0.4%,25.1µM*,i,?
Cc1nnc(SCCn2c(N3CCN(c4ccccc4)CC3)nc3c2c(=O)n(C)c(=O)n3C)s1,.,.,-4.4%,12.6µM*,48.7%,.
Cc1sc(-n2c(C)ccc2C)c(C#N)c1C,.,?,.,.,.,1.04e-08M*
COc1cc(C(Nc2ccccn2)c2ccc3ccc(C)nc3c2O)cc(OC)c1O (configuration not stated),>76.9,i,13.2%,12.6µM*,?,i
O=C(NCc1ccccc1)c1c(O)c2cccc3c2n(c1=O)CCC3,>76.9,?,-0.9%,-9.5%,-11.7%,?
COc1ccc2cc(C(c3nnnn3Cc3ccc(F)cc3)N3CCCCCC3)c(=O)[nH]c2c1 (configuration not stated),i,?,14.4%,-0.7%,0.3%,?
CN(C)Cc1ccccc1-c1nccc(Nc2ccc(F)cc2)n1,.,i,4.5%,5.7%,5.2%,i

# Compound activity from PubChem BioAssay.
